KLK7 zymogen act = activators of human kallikrein-7 zymogen; activation, % at 7 µM; AID 652039; hit rate 0.9% among 370,000; purified proKLK7, EDANS-DABCYL substrate fluorescence; 100% is mature enzyme control, 0% vehicle;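 active means activation above the mean of all tested compounds plus 3 SD, computed per campaign excluding outliers beyond control limits, cut at about 13% in these data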
Target sequence (P49862 whole entry, looked up): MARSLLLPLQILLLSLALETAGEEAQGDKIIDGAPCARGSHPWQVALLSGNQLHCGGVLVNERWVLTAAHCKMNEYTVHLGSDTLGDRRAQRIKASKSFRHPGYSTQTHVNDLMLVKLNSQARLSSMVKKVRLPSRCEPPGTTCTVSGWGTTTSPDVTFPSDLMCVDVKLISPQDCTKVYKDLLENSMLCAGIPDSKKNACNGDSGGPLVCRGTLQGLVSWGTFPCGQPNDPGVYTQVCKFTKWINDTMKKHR
PLC-beta3 inh = blocks human PLC-beta3 enzyme activity | inhibition, % at 12.2 µM | Purified PLC-beta3, fluorogenic substrate, fluorescence | AID 720704 | hit rate 0.18% among 370,000; in the data active means inhibition above about 11%;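 further: 0% = median of compound wells on plate and 100% = full blocker control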
PLCg1 inh = inhibitors of human phospholipase C gamma1; P19174; purified PLC-gamma1, fluorogenic substrate, fluorescence; inhibition, % at 12.2 µM; hit rate 0.84% among 370,000; in the data active means inhibition above about 9.5%
ADAM17 inh = inhibits human ADAM17; recombinant ADAM17, EDANS/DABCYL FRET peptide cleavage; AID 720648; hit rate 0.83% among 370,000; P78536; inhibition, % at 6.95 µM;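 active means inhibition above the mean of compounds lying between control limits plus 3 SD, set per campaign, cut at about 8.5% in these data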;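 further: 0% = DMSO-only wells as the low control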
ADAM10 inh = ADAM10 inhibition, QFRET primary screen | O14672 | recombinant ADAM10, EDANS/DABCYL FRET peptide cleavage, 3 h | inhibition, % at 7 µM | hit rate 0.62% among 370,000 | AID 720582;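 active means inhibition above a per-campaign cutoff equal to the mean of compounds falling between control-based bounds plus 3 SD, cut at about 20% in these data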;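 further: 0% = DMSO wells while the 100% control is not disclosed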
ADAM10 ctr = inhibits human ADAM10 in ADAM17 exosite counter-screen | shares compounds with ADAM17 inh | recombinant ADAM10, EDANS/DABCYL FRET peptide cleavage, 3 h | inhibition, % at 6.95 µM | AID 743256 | hit rate 47% among 2,900;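 active means mean inhibition over the triplicate runs exceeds the activity threshold set in the earlier primary screen, cut at about 20% in these data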;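 further: 0% = DMSO wells and 100% = marimastat wells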
ADAM17 confirm = confirmation of inhibitors of human ADAM17 | shares compounds with ADAM17 inh | recombinant ADAM17, EDANS/DABCYL QFRET peptide cleavage | inhibition, % at 6.95 µM | hit rate 65% among 2,900;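 active means mean inhibition across replicates above the hit cutoff set in the primary screen, cut at about 8.5% in these data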;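 further: 0% = DMSO wells and 100% = marimastat wells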
* hit, by the source's call; . = not tested or not shown. Most compounds without a hit are left out; they make up all but 2.9% or so of the library.

SMILES | KLK7 zymogen act | PLC-beta3 inh | PLCg1 inh | ADAM17 inh | ADAM10 inh | ADAM10 ctr | ADAM17 confirm
O=C(CN1CCOCC1)Nc1nc2ccc(Cl)cc2s1 | 0 | -10 | -3 | 3 | 0 | . | .
O=C(O)C1=C[C@@H](C2CC2)C[C@@H](OCc2ccc(CO)cc2)O1 | 0 | -2 | -1 | -6 | -8 | . | .
COC(=O)c1cccc(C(=O)N2CCCC(Nc3ccc(C)c(C)c3)C2)c1 (stereo unspecified) | 0 | 2 | 2 | 11* | 10 | 18 | 7
O=C(Nc1ccc(S(=O)(=O)C(F)F)cc1)c1cccc(S(=O)(=O)N2CCOCC2)c1 | 1 | 8 | 9 | 12* | 13 | 14 | 9.0*
CC(=O)Nc1ccc(NC(=O)c2c(-c3ccccc3)noc2C)cn1 | 0 | -9 | 1 | -4 | -4 | . | .
O=C(CSc1nnc(-c2ccccc2)n1-c1ccc(Cl)cc1)Nc1ccc(OCc2ccccc2)cc1 | 1 | 1 | 0 | 2 | 1 | . | .
CCCCC(CC)COC1(c2ccccc2)OC(=O)c2ccccc21 (stereo unspecified) | 0 | 3 | 3 | 10* | 3 | -1 | 0
O[C@H]1C[C@H](c2ccccc2)N(CC2CCCCC2)C[C@@H]1n1cc(C2CC2)nn1 | 0 | 0 | 5 | 9.0* | 18 | 21* | 13*
COc1cccc(C(=O)c2c(-c3ccccc3)ncc3cc(OC)c(OC)cc23)c1 | 1 | -12 | -2 | 13* | 11 | 17 | 19*
O=[N+]([O-])c1ccc(-c2cnc(SC(c3ccccc3)c3ccccc3)[nH]2)cc1 | -1 | -34 | -27 | 10.0* | 17 | 33* | 14*
COc1ccc(-c2csc(Nc3cccc(C)n3)n2)cc1 | 0 | -6 | 5 | 2 | 9 | . | .
Fc1cccc(Cn2cc(C(=S)N3CCCCC3)c3ccccc32)c1 | 0 | 3 | 0 | 2 | 4 | . | .
CCCCOc1cc(C)nc(NCc2ccccc2)n1 | 1 | 5 | 9 | 11* | 14 | 16 | 8
CCN1CCCC1CNCc1cc(OC)c(OC)c(OC)c1 (stereo unspecified) | -1 | 2 | 1 | -3 | -5 | . | .
O=C(Cc1cccs1)N/N=C\c1ccc(O)cc1 | 0 | 0 | -4 | -3 | -13 | . | .
C(=N\Nc1nc(Nc2ccccc2)nc(N2CCOCC2)n1)/c1c[nH]c2ccccc12 | 0 | 2 | 4 | 9.2* | 17 | 17 | 11*
COc1ccc(-c2noc(CCC(=O)N3CCN(c4cccc(C)c4C)CC3)n2)cc1 | 1 | -7 | -2 | 9.3* | 9 | 27* | 16*
CN(Cc1nc(-c2ccncc2)no1)S(=O)(=O)c1ccccc1 | 0 | 1 | -1 | -7 | 3 | . | .
CCOC(=O)c1cc(-c2ccc(F)cc2)n(CC(=O)NC(C)CC)c1C (stereo unspecified) | 0 | 1 | 2 | 1 | 4 | . | .
COc1ccc(CCNC(=O)CCn2cccc2)cc1OC | 0 | -1 | 1 | -3 | 0 | . | .
CC1Sc2ccc(S(=O)(=O)N3CCC(C(=O)NCC(C)c4ccccc4)CC3)cc2NC1=O (stereo unspecified) | 0 | 0 | 6 | 16* | 10 | -6 | 1
O=C(Nc1ccn(Cc2ccccc2F)n1)c1ccc(COc2ccccc2Cl)cc1 | 1 | -2 | 3 | 13* | 19 | 31* | 18*
N#Cc1cccc(NC(=O)c2cc(C3CCCCN3S(=O)(=O)c3ccccc3)on2)c1 (stereo unspecified) | -1 | -1 | 7 | 12* | 14 | 18 | 12*
CS(=O)(=O)/C(C#N)=C/c1cccn1S(=O)(=O)c1ccccc1 | 0 | -8 | -3 | -8 | -4 | . | .
O=C(NNC(=O)c1c(O)c2ccccc2[nH]c1=O)c1ccccc1 | 1 | 1 | 1 | 0 | 6 | . | .
SMILES | KLK7 zymogen act | PLC-beta3 inh | PLCg1 inh | ADAM17 inh | ADAM10 inh | ADAM10 ctr | ADAM17 confirm
COc1cccc(Cn2cnc3c(NS(=O)(=O)c4cc(Cl)ccc4Cl)c(C)c(C)cc32)c1 | 0 | 1 | 4 | 8.9* | 20 | 20* | 11*
O=C(Nc1ccc2c(c1)CCC2)c1cccc(S(=O)(=O)N2CCN(c3ccccc3)CC2)c1 | -1 | -12 | -8 | 9.1* | 16 | 20* | 15*
CCCCN1C[C@H](c2ccc(OC)cc2)[C@@H](CC(=O)Nc2ccc(Br)cc2)C1=O | 0 | 7 | 8 | 14* | 10 | 4 | 4
N/C(=N\N=C\c1ccc(O)cc1)c1nonc1N | -1 | 9 | 11* | 10* | 14 | 17 | 9.2*
CCOC(=O)[C@@]12CN(C(=O)OC(C)(C)C)CC=C1N(Cc1ccc(OC)cc1)C(=O)[C@H]2CC(=O)NCCCOC | 0 | 0 | 1 | -1 | -3 | . | .
Cc1cc(C)c2cc(C(c3nnnn3C3CCCC3)N3CCOCC3)c(=O)[nH]c2c1 (stereo unspecified) | 0 | -5 | -3 | -7 | -13 | . | .
CC(C)(C)C(=O)/C=c1\[nH]c(=O)/c(=C\c2ccc(F)cc2)s1 | 1 | -4 | -3 | 10* | 18 | 3 | 6
CC(C)(C)c1nc(NC(=O)Nc2ccccc2)sc1Br | 0 | 2 | 4 | 11* | 20 | 35* | 21*
O=C(O)c1cccc(Cn2c(Cl)c(/C=N/NC(=O)c3ccccc3O)sc2=O)c1 | 0 | -36 | -24 | -3 | 3 | . | .
Cc1cc(=O)[nH]c(SCC(=O)C23CC4CC(CC(C4)C2)C3)c1C#N | -1 | 1 | 2 | 1 | 6 | . | .
O=C(NCc1ccc2c(c1)OCO2)c1cc2ccccc2o1 | 0 | -2 | -5 | -2 | 4 | . | .
CC1(Cc2c(Cl)cccc2Cl)C(=O)Nc2cc(-c3ccccc3Cl)ccc21 (stereo unspecified) | 0 | -2 | 1 | 1 | -9 | . | .
COc1cc2c(cc1OC)CN(C(=O)CSc1ccccc1C)CC2 | 5 | -42 | -32 | -11 | -41 | . | .
O=C(c1cc(-c2ccccc2)nc2ccccc12)N1CCN(c2ccccc2O)CC1 | 0 | 5 | 6 | 14* | 13 | 29* | 19*
CN(CC(=O)NCCN1CCN(Cc2ccccc2)CC1)S(=O)(=O)c1cccc2nsnc12 | 0 | 1 | 1 | -5 | 3 | . | .
CCOc1cc2c3c(c1)C1(C(=O)N3C(C)(C)C=C2C)C(C#N)=C(N)Oc2cc(O)ccc21 (stereo unspecified) | 1 | -4 | 6 | 9.0* | 5 | 9 | 12*
Cc1cccc(NC(=O)CSc2nnc(SCc3ccc(Cl)cc3)s2)c1 | 1 | -9 | -2 | 8.8* | 12 | 15 | 12*
